Assay results as given in the supplement of paper PMC11732987, “Enantioselective OTUD7B fragment discovery through chemoproteomics screening and high-throughput optimisation” (Communications Chemistry, 2025).

Legend:
Experiment in all cases: log2 ratio of Biotin-Ahx-Ub-VS probe labelling (fragment/DMSO); higher = less target engagement (more negative = stronger competition), active = hit call of the paper (q ≤ 0.05, log2 ratio ≤ -1)
Conditions in all cases: compound concentration: 200 uM; treatment time: 3 h
[1] = molecular target: T1, USP42 (UniProt Q9H9J4)
T1 sequence (whole entry): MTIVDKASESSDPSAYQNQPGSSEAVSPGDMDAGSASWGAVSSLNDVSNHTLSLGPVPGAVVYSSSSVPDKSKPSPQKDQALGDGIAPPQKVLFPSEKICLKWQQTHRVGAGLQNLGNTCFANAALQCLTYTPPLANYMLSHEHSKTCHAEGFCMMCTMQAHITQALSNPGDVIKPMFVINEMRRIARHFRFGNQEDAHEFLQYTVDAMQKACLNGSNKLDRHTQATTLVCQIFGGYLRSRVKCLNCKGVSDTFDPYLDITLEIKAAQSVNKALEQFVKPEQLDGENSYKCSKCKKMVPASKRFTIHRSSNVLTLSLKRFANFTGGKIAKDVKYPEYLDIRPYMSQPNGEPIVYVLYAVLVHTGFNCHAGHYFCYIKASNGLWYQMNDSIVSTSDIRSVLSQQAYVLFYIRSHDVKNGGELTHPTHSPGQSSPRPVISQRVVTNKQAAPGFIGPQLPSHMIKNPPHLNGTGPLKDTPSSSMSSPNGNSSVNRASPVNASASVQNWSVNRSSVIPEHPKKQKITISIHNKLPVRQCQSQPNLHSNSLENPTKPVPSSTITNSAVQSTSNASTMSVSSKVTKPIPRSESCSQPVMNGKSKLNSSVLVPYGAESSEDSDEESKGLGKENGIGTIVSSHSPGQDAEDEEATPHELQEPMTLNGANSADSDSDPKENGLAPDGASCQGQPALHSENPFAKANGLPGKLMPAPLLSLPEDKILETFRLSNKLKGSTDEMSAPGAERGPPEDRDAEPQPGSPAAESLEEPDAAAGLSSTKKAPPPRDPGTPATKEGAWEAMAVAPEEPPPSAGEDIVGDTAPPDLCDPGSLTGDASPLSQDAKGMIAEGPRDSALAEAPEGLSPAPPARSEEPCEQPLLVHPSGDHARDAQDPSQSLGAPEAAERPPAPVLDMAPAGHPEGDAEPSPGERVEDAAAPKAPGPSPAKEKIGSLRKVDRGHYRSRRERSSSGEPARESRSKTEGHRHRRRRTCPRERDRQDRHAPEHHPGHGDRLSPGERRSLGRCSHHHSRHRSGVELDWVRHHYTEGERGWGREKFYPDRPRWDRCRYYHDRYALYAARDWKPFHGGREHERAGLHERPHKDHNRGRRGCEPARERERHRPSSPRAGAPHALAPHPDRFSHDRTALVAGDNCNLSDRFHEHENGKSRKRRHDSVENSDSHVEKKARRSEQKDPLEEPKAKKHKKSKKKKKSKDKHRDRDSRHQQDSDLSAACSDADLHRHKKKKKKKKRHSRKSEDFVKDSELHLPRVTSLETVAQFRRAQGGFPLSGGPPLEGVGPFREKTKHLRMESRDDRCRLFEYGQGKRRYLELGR
Summary of the method: (§1)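 Each value is an average log2 ratio of fragment to vehicle, tested by unpaired t-test. The underlying Spectronaut label-free quantities were global-median-normalised, and only proteins with ≥2 unique peptides were included. Triplicate HEK293T lysate samples (495 µg) were exposed to fragment at 200 µM or vehicle for 3 h, then to Biotin-Ahx-Ub-VS at 0.5 µM final for 1 h, before NeutrAvidin enrichment of labelled DUBs, LysC and trypsin digestion, and diaPASEF LC-MS/MS.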

[2] = molecular target: USP46 (UniProt P62068)
USP46, sequence (P62068 whole entry): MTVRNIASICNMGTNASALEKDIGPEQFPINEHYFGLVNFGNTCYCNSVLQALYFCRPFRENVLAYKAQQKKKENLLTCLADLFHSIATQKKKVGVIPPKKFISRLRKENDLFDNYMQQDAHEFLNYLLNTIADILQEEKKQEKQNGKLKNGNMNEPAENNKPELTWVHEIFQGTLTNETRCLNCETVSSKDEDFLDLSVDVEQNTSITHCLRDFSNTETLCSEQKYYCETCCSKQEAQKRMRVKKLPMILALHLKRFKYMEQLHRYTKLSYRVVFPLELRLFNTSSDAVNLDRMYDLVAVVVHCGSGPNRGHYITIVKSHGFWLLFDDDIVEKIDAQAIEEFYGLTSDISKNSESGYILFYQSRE
Summary of the method: as §1

[3] = molecular target: T2, USP47 (UniProt Q96K76)
T2 sequence (whole entry): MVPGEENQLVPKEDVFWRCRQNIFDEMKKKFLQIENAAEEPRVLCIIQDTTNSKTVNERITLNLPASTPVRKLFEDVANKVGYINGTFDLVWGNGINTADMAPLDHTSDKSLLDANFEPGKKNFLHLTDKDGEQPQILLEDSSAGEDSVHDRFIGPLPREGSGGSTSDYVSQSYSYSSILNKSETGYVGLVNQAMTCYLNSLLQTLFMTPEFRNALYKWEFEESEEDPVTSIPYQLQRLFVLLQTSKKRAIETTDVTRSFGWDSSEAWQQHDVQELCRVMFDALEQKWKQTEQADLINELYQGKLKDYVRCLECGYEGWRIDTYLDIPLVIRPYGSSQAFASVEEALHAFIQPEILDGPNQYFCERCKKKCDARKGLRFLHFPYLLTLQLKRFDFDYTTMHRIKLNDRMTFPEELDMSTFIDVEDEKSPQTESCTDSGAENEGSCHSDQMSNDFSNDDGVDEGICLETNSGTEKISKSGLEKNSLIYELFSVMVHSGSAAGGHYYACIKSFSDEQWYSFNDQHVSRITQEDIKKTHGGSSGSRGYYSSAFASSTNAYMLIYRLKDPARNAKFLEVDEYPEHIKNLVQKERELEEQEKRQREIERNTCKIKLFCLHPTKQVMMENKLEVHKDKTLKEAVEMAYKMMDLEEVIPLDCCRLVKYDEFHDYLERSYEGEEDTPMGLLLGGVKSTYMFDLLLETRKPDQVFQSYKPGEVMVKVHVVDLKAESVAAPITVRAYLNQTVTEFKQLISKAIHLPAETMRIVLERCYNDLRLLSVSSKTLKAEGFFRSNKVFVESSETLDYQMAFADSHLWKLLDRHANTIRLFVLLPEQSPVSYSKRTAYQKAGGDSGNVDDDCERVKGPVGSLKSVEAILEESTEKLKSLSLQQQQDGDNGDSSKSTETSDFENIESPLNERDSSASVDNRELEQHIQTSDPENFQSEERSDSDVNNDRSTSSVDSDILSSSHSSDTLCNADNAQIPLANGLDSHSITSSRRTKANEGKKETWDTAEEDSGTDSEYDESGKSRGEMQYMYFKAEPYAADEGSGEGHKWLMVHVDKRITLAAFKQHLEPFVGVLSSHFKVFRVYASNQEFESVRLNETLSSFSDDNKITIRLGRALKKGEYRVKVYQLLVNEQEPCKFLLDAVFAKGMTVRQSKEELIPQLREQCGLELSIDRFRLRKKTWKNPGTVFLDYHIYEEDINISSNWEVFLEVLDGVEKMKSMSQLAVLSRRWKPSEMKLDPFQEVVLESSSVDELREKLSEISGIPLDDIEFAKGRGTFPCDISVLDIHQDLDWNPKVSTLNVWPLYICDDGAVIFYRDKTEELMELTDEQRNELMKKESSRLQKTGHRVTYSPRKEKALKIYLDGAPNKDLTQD
Summary of the method: as §1

[4] = molecular target: T3, USP48 (UniProt Q86UV5)
T3 sequence (whole entry): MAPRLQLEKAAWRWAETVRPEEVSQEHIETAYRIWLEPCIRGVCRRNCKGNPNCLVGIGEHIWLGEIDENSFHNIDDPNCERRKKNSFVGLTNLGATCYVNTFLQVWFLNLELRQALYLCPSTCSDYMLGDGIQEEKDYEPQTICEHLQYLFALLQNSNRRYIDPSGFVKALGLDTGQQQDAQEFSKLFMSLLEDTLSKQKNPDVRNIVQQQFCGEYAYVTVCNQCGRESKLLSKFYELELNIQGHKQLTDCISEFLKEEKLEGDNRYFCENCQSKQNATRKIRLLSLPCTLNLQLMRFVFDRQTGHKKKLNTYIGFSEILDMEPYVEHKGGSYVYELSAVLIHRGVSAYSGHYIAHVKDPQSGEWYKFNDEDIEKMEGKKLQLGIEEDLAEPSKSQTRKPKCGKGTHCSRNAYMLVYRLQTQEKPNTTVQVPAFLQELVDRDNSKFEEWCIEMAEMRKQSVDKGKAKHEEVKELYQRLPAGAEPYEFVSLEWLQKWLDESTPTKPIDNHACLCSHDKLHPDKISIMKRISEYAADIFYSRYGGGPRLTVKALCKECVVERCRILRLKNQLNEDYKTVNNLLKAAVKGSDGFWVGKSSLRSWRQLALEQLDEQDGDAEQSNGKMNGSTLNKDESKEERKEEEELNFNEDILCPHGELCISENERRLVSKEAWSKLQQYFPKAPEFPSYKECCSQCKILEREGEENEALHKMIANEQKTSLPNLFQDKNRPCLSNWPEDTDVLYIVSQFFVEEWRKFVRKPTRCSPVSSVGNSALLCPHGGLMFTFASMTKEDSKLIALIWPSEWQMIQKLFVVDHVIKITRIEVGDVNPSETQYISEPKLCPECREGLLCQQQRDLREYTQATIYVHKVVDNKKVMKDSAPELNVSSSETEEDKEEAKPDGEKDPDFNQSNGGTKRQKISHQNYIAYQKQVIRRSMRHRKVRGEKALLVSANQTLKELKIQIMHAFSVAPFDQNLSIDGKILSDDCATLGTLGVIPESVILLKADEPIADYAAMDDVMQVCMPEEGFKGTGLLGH
Summary of the method: as §1

[5] = molecular target: T4, USP5 (UniProt P45974)
T4 sequence (whole entry): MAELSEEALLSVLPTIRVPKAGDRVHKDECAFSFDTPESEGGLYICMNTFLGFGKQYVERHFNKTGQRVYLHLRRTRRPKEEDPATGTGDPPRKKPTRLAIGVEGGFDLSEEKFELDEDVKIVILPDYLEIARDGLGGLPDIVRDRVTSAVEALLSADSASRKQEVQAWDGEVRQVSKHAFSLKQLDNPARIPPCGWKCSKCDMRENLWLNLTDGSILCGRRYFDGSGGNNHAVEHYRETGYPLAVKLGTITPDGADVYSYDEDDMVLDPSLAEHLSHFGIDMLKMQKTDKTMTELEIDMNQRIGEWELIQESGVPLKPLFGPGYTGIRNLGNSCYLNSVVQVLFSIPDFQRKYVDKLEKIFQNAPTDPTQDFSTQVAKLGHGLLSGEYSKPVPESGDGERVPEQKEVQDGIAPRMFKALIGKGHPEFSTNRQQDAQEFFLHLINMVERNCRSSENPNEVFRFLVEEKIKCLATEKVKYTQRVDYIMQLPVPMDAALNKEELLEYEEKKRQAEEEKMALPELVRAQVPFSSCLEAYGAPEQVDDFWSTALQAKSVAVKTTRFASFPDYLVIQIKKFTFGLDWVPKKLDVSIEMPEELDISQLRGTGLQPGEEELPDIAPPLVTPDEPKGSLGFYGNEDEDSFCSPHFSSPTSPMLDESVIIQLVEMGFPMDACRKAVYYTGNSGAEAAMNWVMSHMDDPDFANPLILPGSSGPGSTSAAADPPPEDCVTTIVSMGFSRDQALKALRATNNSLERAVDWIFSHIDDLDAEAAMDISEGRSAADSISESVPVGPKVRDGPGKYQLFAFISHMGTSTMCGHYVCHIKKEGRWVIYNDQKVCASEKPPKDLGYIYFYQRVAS
Summary of the method: as §1

[6] = molecular target: USP54 (UniProt Q70EL1)
USP54, sequence (Q70EL1 whole entry): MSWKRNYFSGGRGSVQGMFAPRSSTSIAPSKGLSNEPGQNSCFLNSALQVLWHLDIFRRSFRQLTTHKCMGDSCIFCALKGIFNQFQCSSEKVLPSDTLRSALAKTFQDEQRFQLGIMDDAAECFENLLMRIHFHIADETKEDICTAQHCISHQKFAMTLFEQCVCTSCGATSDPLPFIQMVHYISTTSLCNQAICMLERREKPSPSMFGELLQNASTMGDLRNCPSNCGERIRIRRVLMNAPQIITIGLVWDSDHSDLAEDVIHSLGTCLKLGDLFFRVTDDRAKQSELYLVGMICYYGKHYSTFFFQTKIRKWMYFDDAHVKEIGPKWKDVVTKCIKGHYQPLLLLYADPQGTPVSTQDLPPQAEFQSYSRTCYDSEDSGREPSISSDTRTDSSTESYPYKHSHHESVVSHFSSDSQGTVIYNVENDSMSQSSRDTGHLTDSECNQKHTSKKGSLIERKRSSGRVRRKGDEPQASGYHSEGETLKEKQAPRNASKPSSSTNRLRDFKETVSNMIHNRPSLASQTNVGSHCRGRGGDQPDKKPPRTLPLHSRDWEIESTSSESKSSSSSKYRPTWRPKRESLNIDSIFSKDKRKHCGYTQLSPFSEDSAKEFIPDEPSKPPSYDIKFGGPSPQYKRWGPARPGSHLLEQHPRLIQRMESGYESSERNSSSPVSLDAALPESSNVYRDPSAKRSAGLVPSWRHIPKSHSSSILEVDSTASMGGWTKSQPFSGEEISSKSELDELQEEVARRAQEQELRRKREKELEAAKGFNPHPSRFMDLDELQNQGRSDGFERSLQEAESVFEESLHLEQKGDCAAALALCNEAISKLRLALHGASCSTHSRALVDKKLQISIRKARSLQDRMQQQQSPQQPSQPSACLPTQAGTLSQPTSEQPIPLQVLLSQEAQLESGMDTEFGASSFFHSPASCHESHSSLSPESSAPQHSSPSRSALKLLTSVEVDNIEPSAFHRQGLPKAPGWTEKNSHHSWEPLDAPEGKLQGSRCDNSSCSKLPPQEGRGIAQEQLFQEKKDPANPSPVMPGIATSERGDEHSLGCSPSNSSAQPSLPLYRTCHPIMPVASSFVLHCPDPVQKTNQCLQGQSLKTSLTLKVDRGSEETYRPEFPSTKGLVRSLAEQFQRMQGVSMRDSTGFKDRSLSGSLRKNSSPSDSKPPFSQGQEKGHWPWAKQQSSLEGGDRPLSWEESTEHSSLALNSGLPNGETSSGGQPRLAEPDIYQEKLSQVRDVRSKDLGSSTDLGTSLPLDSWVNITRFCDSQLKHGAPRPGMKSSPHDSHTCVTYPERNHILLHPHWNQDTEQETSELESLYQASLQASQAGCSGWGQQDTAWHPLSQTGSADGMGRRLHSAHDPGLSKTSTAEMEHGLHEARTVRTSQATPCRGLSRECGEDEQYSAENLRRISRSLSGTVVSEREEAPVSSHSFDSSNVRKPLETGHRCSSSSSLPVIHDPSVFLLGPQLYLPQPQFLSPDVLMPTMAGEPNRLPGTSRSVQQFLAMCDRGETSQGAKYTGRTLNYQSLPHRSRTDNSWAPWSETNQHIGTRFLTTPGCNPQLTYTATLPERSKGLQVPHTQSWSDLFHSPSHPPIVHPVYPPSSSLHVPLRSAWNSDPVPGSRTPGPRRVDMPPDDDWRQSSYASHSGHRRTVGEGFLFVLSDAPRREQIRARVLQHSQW
Summary of the method: as §1

[7] = molecular target: USP7 (UniProt Q93009)
USP7, sequence (Q93009 whole entry, looked up): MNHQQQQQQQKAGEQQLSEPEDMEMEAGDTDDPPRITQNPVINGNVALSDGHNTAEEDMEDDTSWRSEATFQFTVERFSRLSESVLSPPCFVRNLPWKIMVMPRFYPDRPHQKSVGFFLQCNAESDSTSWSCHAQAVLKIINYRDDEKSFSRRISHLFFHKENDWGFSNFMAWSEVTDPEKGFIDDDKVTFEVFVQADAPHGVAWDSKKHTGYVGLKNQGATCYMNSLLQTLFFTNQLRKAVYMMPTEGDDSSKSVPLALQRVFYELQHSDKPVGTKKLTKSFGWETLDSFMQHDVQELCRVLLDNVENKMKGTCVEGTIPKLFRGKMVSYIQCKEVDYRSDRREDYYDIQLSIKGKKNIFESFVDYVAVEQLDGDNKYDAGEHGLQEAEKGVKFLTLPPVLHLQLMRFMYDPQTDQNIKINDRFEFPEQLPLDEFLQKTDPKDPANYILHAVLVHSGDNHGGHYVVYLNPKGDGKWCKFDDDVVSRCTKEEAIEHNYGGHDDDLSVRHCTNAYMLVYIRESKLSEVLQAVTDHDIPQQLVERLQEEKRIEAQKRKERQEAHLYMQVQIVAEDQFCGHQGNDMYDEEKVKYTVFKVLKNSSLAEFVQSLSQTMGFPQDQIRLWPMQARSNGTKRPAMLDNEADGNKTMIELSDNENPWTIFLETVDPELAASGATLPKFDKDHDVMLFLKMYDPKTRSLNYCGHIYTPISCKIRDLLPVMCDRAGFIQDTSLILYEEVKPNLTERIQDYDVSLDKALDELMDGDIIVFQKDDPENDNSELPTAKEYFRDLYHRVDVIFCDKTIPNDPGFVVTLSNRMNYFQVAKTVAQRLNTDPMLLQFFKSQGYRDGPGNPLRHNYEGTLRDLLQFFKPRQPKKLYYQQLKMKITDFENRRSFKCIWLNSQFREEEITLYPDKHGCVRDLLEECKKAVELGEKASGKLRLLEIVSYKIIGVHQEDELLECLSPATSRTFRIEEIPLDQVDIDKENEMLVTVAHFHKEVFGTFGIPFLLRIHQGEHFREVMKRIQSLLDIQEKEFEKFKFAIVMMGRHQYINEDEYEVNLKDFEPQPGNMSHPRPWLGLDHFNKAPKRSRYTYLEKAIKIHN
Summary of the method: as §1

[8] = molecular target: T5, USP8 (UniProt P40818)
T5 sequence (whole entry): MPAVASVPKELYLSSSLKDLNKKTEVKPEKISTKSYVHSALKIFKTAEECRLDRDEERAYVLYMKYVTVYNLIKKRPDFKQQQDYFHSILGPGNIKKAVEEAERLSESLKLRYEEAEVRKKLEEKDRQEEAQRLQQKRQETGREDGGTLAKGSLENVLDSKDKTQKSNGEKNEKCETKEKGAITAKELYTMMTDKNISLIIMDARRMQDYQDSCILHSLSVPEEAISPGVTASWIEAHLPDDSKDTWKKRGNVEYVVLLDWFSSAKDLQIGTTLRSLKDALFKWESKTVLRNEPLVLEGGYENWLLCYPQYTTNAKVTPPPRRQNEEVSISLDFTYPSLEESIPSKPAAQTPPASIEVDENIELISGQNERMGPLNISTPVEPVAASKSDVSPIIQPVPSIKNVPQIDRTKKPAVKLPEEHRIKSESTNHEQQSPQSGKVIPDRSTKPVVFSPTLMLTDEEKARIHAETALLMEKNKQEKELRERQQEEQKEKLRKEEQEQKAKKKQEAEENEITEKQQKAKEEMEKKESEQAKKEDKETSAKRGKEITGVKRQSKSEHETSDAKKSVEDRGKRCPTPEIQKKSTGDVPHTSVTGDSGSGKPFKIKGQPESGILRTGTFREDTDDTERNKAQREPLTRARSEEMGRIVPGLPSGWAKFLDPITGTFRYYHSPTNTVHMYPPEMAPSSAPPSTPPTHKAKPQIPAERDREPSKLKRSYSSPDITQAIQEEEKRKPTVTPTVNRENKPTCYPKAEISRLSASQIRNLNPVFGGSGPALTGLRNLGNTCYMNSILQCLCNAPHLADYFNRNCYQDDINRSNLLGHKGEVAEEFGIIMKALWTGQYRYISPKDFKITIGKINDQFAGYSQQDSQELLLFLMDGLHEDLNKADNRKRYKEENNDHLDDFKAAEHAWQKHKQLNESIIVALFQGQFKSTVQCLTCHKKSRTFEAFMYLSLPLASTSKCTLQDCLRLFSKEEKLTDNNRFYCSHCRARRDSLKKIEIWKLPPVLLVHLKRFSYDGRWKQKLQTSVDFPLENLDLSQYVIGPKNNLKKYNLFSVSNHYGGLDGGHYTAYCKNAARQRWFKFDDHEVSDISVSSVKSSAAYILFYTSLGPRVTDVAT
Summary of the method: as §1

[9] = molecular target: USP9X (UniProt Q93008)
Summary of the method: as §1

[10] = molecular target: UniProt O00487
UniProt O00487, sequence (O00487 whole entry): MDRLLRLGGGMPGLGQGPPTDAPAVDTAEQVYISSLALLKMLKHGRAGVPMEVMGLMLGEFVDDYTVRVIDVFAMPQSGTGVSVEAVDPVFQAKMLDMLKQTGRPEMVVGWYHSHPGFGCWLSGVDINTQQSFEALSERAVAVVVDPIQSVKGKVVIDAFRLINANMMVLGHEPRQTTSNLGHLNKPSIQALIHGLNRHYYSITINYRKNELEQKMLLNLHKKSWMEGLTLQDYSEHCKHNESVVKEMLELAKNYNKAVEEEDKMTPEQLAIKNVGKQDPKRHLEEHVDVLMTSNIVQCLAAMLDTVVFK
Summary of the method: as §1

Measured: log2 ratio of Biotin-Ahx-Ub-VS probe labelling

Cc1ccc(N(CCC#N)C(=O)CCl)cc1C
inactive: [1] -0.126 | [2] -0.12 | [3] -0.28 | [5] 0.408 | [6] -0.137 | [8] -0.394 | [9] -0.324 | [10] -0.246
active: [4] -1.01 | [7] -1.27
